This is part of a sample that, as a whole, favours compounds with a hit. Of some 83,000 tested, about 20% had one in any assay.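 How to read the values: 0–100, growth inhibition (40 = 60% inhibited); 0, no net growth; -100 to 0, cell death (-40 = 40% of starting cells died; -100 = all dead).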 Values without a mark were called inactive. Active and inactive are the calls of the source. The calls were made as follows: active = growth percent below 10; inactive = the rest.

One experiment has as its system A549/ATCC NSCLC. As to the kind of experiment: NCI-60 one-dose screen, 48 h (100 = growth as untreated, 0 = no growth, -100 = all killed). To be noted: 10 µM unless noted.
Consider `O=C1c2cc3c(cc2-c2c1c1cc(Cl)c(Cl)cc1c(=O)n2CCCn1ccnc1)OCO3`, for which the growth was 3.18% (active).

For `CCCCCCCCOC(=O)CC[C@@H](C)[C@H]1CC[C@H]2[C@@H]3[C@H](OC(=O)CCN)C[C@@H]4C[C@H](OC(=O)CCN)CC[C@]4(C)[C@H]3C[C@H](OC(=O)CCN)[C@]12C`, the growth is 81.3%.

As for `COc1ccc(-c2cnoc2-c2cc(OC)c3c(c2)OCCO3)cc1`, the growth is 18.6%.

Turning to `Cc1nn(-c2ccccc2)c2nc(C)n(-c3ccc(Br)cc3)c(=O)c12`, the growth is 21.3%.

In the case of `CCN(CC)CC(C)(C)C(=O)/C=C/c1ccccc1`, the growth is 80.3%.

As for `Cc1ccc2cnc(N)c(C#Cc3cncc(C(=O)Nc4ccc(CN5CCN(C)CC5)c(C(F)(F)F)c4)c3)c2c1`, the growth is -79.4% (active).

Take `C[C@H](CCC(=O)O)[C@H]1CC[C@H]2[C@@H]3CC[C@@H]4/C(=C\c5ccco5)C(=O)/C(=C\c5ccco5)C[C@]4(C)[C@H]3CC[C@]12C`: the growth was 72.1%.

Regarding `COc1ccc(-c2cc(-c3ccc(N(C)C)cc3)nc(NC(=O)c3ccncc3)n2)cc1`, the growth is 93.7%.

With `COc1ccc2c(c1)C(=O)/C(=C/c1cccc(OCC(=O)Nc3nc4c(s3)CCCC4)c1)O2`, the growth was 54.6%.

For `Cc1nc2sc(C(=O)Nc3cccc4c3OCCO4)c(N)c2cc1C(C)O` (stereo unspecified), the growth was 49.9%.

`CCCCCCNC(=O)Oc1ccc(/C(=C(\C)c2ccccc2)c2ccc(OCCN(CC)CC)cc2)cc1`: the growth was 49.9%.

For the compound `O=[N+]([O-])c1c(F)cccc1Nc1cccc(F)c1`, the growth was 106%.

Turning to `Nc1ccc2c(c1)C(=O)NC2=O`, the growth was 105%.

Turning to `CC(C)[C@@H]1CC[C@]2(C(=O)NCCCCN=C(N)N)CC[C@]3(C)[C@H](CC[C@@H]4[C@@]5(C)CCC(=O)C(C)(C)[C@@H]5CC[C@]43C)[C@@H]12`, the growth was 80.9%.

As for `CCc1ccccc1NC(=O)c1sc2nc3c(cc2c1N)C(=O)CCC3`, the growth is 21.5%.

Take `O=C1c2c[n+](Cc3ccccc3)ccc2-c2nc3ccccc3c3ccnc1c23`: the growth was -26.1% (active).

Turning to `CCN(C(=O)CN1CCN(c2cc3c(cc2F)c(=O)c(C(=O)O)cn3CC)CC1)c1nc(-c2ccccc2)cs1`, the growth is 4.66% (active).

On to `O=C(Nc1ccc(F)cc1)Nc1ccc(CCO)cc1`, for which the growth is 91.4%.

For `CCCNc1nc(SC)nc(-c2cccc(N)c2)c1C#N`, the growth is 104%.

Regarding `CC/C(=C(\c1ccc(O)cc1)c1ccc(OCCN(C)CCN(C)C(=O)CCCCC(=O)c2c(C)[nH]c(/C=C3\N=C(c4ccc[nH]4)C=C3OC)c2C)cc1)c1ccccc1`, the growth was 88.5%.

On to `c1c2c(cc3c1OCO3)Cc1cc3c(cc1Cc1cc4c(cc1C2)OCO4)OCO3`, for which the growth is 91.6%.

As for `C(=N\Nc1nnn(Cc2ccccc2)n1)/c1ccccc1`, the growth is 33.6%.

Turning to `NS(=O)(=O)N(c1cc(C(F)(F)F)cc(C(F)(F)F)c1)C1CCN(Cc2ccc(F)cc2)CC1`, the growth is 66.5%.

Take `CC(=O)Oc1cc2cnc3c4cc(OC(C)=O)c(OC(C)=O)cc4ccc3c2cc1OC(C)=O`: the growth was 25.5%.

On to `O=C1C=CC(Nc2ccccc2[N+](=O)[O-])C1Nc1ccccc1[N+](=O)[O-]` (stereo unspecified), for which the growth was 92.2%.

For the compound `O=C(COCc1c(-c2ccccc2)no[n+]1[O-])Nc1ccc(C(=O)/C=C/c2ccc3c(c2)OCO3)cc1`, the growth is 85.4%.

Take `CCOC(=O)c1c2c(n3ccc(NC(=O)CCN4CCOCC4)cc13)C(=O)c1ncccc1C2=O`: the growth was 40.4%.

For `COc1cc2c(=O)n(CC3CCCCC3)c3c4cc[nH]c4ncc3c2cc1OC`, the growth is 31.6%.

On to `COc1ccc(-c2cc(=O)[nH]c3c(OC)c4ccccc4c(OC)c23)cc1`, for which the growth was 23.6%.

With `Cn1c(=O)c2[nH]c(C(O)C(O)C(O)C(O)CO)nc2n(C)c1=O` (stereo unspecified), the growth is 88.7%.

Consider `C=C1CCC2C3(C)COC(c4ccc(OC)cc4Br)OC3CCC2(C)C1/C=C/C1=CCOC1=O` (stereo unspecified), for which the growth is 58.2%.

For the compound `COc1ccc(-c2cn3c(ccc4ccccc43)n2)cc1`, the growth was 107%.

Turning to `Cc1ccc(Nc2c(C(N)=O)cnc3ccc(-c4csc(N)n4)cc23)cc1`, the growth is 95.4%.

For `CCN(CC)CC#CCOC(=O)[C@]1(C)CCC[C@@]2(C)[C@H]1CC(C=O)=C1C=C(C(C)C)CC[C@@H]12`, the growth was 62.4%.

In the case of `CCCCCCCCCCCCS(=O)CC(C)O` (stereo unspecified), the growth is 93%.

For the compound `c1ccc2sc(SCCCn3ccnc3)nc2c1`, the growth was 74.9%.

For the compound `CCCCCCCCCCCCCCCCCCNC(=O)[C@H]1CSC(c2ccc(OC)c(F)c2)N1` (stereo partly specified), the growth was 20.9%.

For `O=C(/C=C\c1cccc([N+](=O)[O-])c1)c1ccccc1`, the growth is 92.9%.

A further experiment relates to 786-0 renal. The description is as above. To be noted: 10 µM unless noted.
As to `O=C1c2cc3c(cc2-c2c1c1cc(Cl)c(Cl)cc1c(=O)n2CCCn1ccnc1)OCO3`, the growth was -3.17% (active).

`CCCCCCCCOC(=O)CC[C@@H](C)[C@H]1CC[C@H]2[C@@H]3[C@H](OC(=O)CCN)C[C@@H]4C[C@H](OC(=O)CCN)CC[C@]4(C)[C@H]3C[C@H](OC(=O)CCN)[C@]12C`: the growth is 99.1%.

In the case of `COc1ccc(-c2cnoc2-c2cc(OC)c3c(c2)OCCO3)cc1`, the growth was 8.21% (active).

`Cc1nn(-c2ccccc2)c2nc(C)n(-c3ccc(Br)cc3)c(=O)c12`: the growth is 43.3%.

`CCN(CC)CC(C)(C)C(=O)/C=C/c1ccccc1`: the growth is 60%.

As for `Cc1ccc2cnc(N)c(C#Cc3cncc(C(=O)Nc4ccc(CN5CCN(C)CC5)c(C(F)(F)F)c4)c3)c2c1`, the growth was -79.6% (active).

For `C[C@H](CCC(=O)O)[C@H]1CC[C@H]2[C@@H]3CC[C@@H]4/C(=C\c5ccco5)C(=O)/C(=C\c5ccco5)C[C@]4(C)[C@H]3CC[C@]12C`, the growth is 91%.

With `COc1ccc(-c2cc(-c3ccc(N(C)C)cc3)nc(NC(=O)c3ccncc3)n2)cc1`, the growth is 97.1%.

Consider `COc1ccc2c(c1)C(=O)/C(=C/c1cccc(OCC(=O)Nc3nc4c(s3)CCCC4)c1)O2`, for which the growth was 63.3%.

Take `Cc1nc2sc(C(=O)Nc3cccc4c3OCCO4)c(N)c2cc1C(C)O` (stereo unspecified): the growth is 43.2%.

Consider `CCCCCCNC(=O)Oc1ccc(/C(=C(\C)c2ccccc2)c2ccc(OCCN(CC)CC)cc2)cc1`, for which the growth is 44.7%.

Take `O=[N+]([O-])c1c(F)cccc1Nc1cccc(F)c1`: the growth is 93.9%.

Take `Nc1ccc2c(c1)C(=O)NC2=O`: the growth is 110%.

As for `CC(C)[C@@H]1CC[C@]2(C(=O)NCCCCN=C(N)N)CC[C@]3(C)[C@H](CC[C@@H]4[C@@]5(C)CCC(=O)C(C)(C)[C@@H]5CC[C@]43C)[C@@H]12`, the growth is 70.7%.

Regarding `CCc1ccccc1NC(=O)c1sc2nc3c(cc2c1N)C(=O)CCC3`, the growth was 35.1%.

For the compound `O=C1c2c[n+](Cc3ccccc3)ccc2-c2nc3ccccc3c3ccnc1c23`, the growth is -5.78% (active).

As for `CCN(C(=O)CN1CCN(c2cc3c(cc2F)c(=O)c(C(=O)O)cn3CC)CC1)c1nc(-c2ccccc2)cs1`, the growth is 14.3%.

In the case of `O=C(Nc1ccc(F)cc1)Nc1ccc(CCO)cc1`, the growth was 109%.

On to `CCCNc1nc(SC)nc(-c2cccc(N)c2)c1C#N`, for which the growth was 102%.

In the case of `CC/C(=C(\c1ccc(O)cc1)c1ccc(OCCN(C)CCN(C)C(=O)CCCCC(=O)c2c(C)[nH]c(/C=C3\N=C(c4ccc[nH]4)C=C3OC)c2C)cc1)c1ccccc1`, the growth is 103%.

For the compound `c1c2c(cc3c1OCO3)Cc1cc3c(cc1Cc1cc4c(cc1C2)OCO4)OCO3`, the growth was 110%.

Take `C(=N\Nc1nnn(Cc2ccccc2)n1)/c1ccccc1`: the growth was 63.6%.

Turning to `NS(=O)(=O)N(c1cc(C(F)(F)F)cc(C(F)(F)F)c1)C1CCN(Cc2ccc(F)cc2)CC1`, the growth was 55.5%.

Take `CC(=O)Oc1cc2cnc3c4cc(OC(C)=O)c(OC(C)=O)cc4ccc3c2cc1OC(C)=O`: the growth was 18.9%.

For `O=C1C=CC(Nc2ccccc2[N+](=O)[O-])C1Nc1ccccc1[N+](=O)[O-]` (stereo unspecified), the growth was -76.7% (active).

`O=C(COCc1c(-c2ccccc2)no[n+]1[O-])Nc1ccc(C(=O)/C=C/c2ccc3c(c2)OCO3)cc1`: the growth was 113%.

As for `CCOC(=O)c1c2c(n3ccc(NC(=O)CCN4CCOCC4)cc13)C(=O)c1ncccc1C2=O`, the growth was 51.8%.

In the case of `COc1cc2c(=O)n(CC3CCCCC3)c3c4cc[nH]c4ncc3c2cc1OC`, the growth is 46.4%.

Take `COc1ccc(-c2cc(=O)[nH]c3c(OC)c4ccccc4c(OC)c23)cc1`: the growth was 34.5%.

In the case of `Cn1c(=O)c2[nH]c(C(O)C(O)C(O)C(O)CO)nc2n(C)c1=O` (stereo unspecified), the growth was 107%.

As to `C=C1CCC2C3(C)COC(c4ccc(OC)cc4Br)OC3CCC2(C)C1/C=C/C1=CCOC1=O` (stereo unspecified), the growth is 77.6%.

Turning to `COc1ccc(-c2cn3c(ccc4ccccc43)n2)cc1`, the growth was 111%.

Take `Cc1ccc(Nc2c(C(N)=O)cnc3ccc(-c4csc(N)n4)cc23)cc1`: the growth is 101%.

Consider `CCN(CC)CC#CCOC(=O)[C@]1(C)CCC[C@@]2(C)[C@H]1CC(C=O)=C1C=C(C(C)C)CC[C@@H]12`, for which the growth was 58.3%.

As to `CCCCCCCCCCCCS(=O)CC(C)O` (stereo unspecified), the growth was 102%.

For the compound `c1ccc2sc(SCCCn3ccnc3)nc2c1`, the growth was 104%.

In the case of `CCCCCCCCCCCCCCCCCCNC(=O)[C@H]1CSC(c2ccc(OC)c(F)c2)N1` (stereo partly specified), the growth was 22.8%.

As for `O=C(/C=C\c1cccc([N+](=O)[O-])c1)c1ccccc1`, the growth is 13.2%.

The record behind these values is PubChem BioAssay (NCI).
